Experimental data as given in ChEMBL document CHEMBL4513216, “Probing the Open Global Health Chemical Diversity Library for Multistage-Active Starting Points for Next-Generation Antimalarials” (ACS Infect Dis, 2020).
Screen size: about 69,000 compounds; about 8,600 (12%) showed an effect of 50% or more. The full list was thinned out, with strong results kept by preference.

Test system: Plasmodium berghei
Assay: Screen against P. berghei liver stage (PbLuc), transformed with Luciferase, at 10uM
Format: functional, HepG2
Conditions: tested at 10 uM

Row | Structure (SMILES) | INHIBITION [%]
1 | COc1c(CNCc2nnc3n2CCCCC3)c(C)nn1C | 31.6
2 | Cc1ccc(CN2C[C@H](OCCN(C)C)[C@H]3OCCC[C@H]32)o1 | -102
3 | Cc1ncnc2c1CCN(CC1CCOC1)CC2 (stereo not given) | 18.3
4 | Cc1cc(Br)c(O)c(-c2nc(N3CCOCC3)sc2C)c1 | 33.7
5 | CC1c2ncc(CN3CCN(C)CC3)n2CCN1Cc1ccsc1 (stereo not given) | 27.3
6 | Cc1ccccc1CN1CCC2(COCc3cnc(N(C)C)nc32)C1 (stereo not given) | 21.8
7 | Cc1sc2nc(C(F)(F)F)nc(N3CCC(NS(C)(=O)=O)CC3)c2c1C | 34.4
8 | Cc1nnc(Cn2cc(I)cc(C)c2=O)o1 | 22.5
9 | COCCCNC(=O)Cc1cc(-c2ccc(Cl)cc2)on1 | 53.7
10 | Cc1cccc(CN2CCCC3(CCN(CC(=O)N(C)C)C3=O)C2)n1 (stereo not given) | 27.6
11 | COCCN1C[C@@H]2CC[C@H]1CN(C(=O)CCc1c(C)nn(C)c1C)C2 | 27.5
12 | CCOc1ccc(CNCC(O)c2ccccc2)cc1Cl (stereo not given) | 59.5
13 | COc1ccc(C(N)=O)cc1NCc1ncc(C(C)(C)C)o1 | 15.7
14 | COc1ccc(C(=O)N2CCC(Nc3ccc(C)nn3)CC2)cc1 | 42
15 | N#Cc1cccc(OCc2ccoc2C(=O)N2CCCCC2)c1 | -105
16 | CC(C)(C)c1ccc(C2(C(=O)NCCCS(C)(=O)=O)CC2)cc1 | 43.5
17 | c1coc(CN2CCC3(CC2)COC(COCC2CCOCC2)C3)c1 (stereo not given) | 6.27
18 | Cc1nc(C)c2c(n1)CCN(Cc1ccco1)CC2 | -53.2
19 | CC(C)(C)c1nc(CN2CCC(c3nc4cc(Cl)ccc4o3)CC2)no1 | 56.9
20 | COc1ccccc1C1SCC(=O)Nc2n[nH]cc21 (stereo not given) | 42.6
21 | COc1ccc(CCCC(=O)N2CCCC(n3cncn3)C2)cc1 (stereo not given) | 54.8
22 | O=C(Cc1n[nH]c(-c2cncc(Br)c2)n1)NCc1ccccn1 | 22.5
23 | CC(C)c1ncc(CN2CCC(c3n[nH]cc3C(=O)N(C)C)C2)cn1 (stereo not given) | 10.9
24 | Cc1ccc(S(=O)(=O)NCCc2nnc[nH]2)c2cccnc12 | 33.7

Row | Structure (SMILES) | INHIBITION [%]
25 | Cc1ccc(CN2C[C@@H]3C[C@H](C(=O)NCc4cccnc4)[C@H](C2)O3)cc1 | 42.3
26 | CNC(=O)c1c[nH]nc1C1CCCN1c1ncccn1 (stereo not given) | 23.9
27 | O=C(CCc1ccsc1)NCc1ccnc(OC2CCOCC2)c1 | -8.91
28 | CS(=O)(=O)N1CCCC(Cc2cnc(Br)cn2)CC1 (stereo not given) | 37.8
29 | Nc1cccc(C2CN(C(=O)CN3CCOCC3)CCO2)n1 (stereo not given) | 36
30 | Cc1ccccc1NC(=O)N1CC[C@@H]2CN(CC(C)C)S(=O)(=O)[C@@H]2CC1 | -13.4
31 | Cc1csc(N2CCN(C(=O)C(C(C)C)n3cncn3)CC2)n1 (stereo not given) | 17.4
32 | CC(C)CN1CC(C(=O)NCc2cccnc2-n2cccn2)CC1=O (stereo not given) | 19.5
33 | COc1ccccc1CC(C)(C)C(=O)NCC(=O)Nc1cccnc1 | 56.6
34 | Cc1nc(C)n(CC2CCCN2CC(=O)N(C)Cc2ccc(C)o2)n1 (stereo not given) | 74.2
35 | Cc1ccc2nc(C3CCCN(CC(C)C)C3)nc(O)c2c1 (stereo not given) | 13.5
36 | CC(Cn1ccnc1)NC(=O)N(C)Cc1ccco1 (stereo not given) | 81
37 | Cc1ccc(C)c(C(=O)CN2C(=O)c3ccccc3CS2(=O)=O)c1 | 56.8
38 | CCc1nnc2n1CCN(CC(=O)Nc1cc(C)nn1C)C2 | 45.6
39 | CN(C)C1(CNc2ncc(Br)cn2)CCOCC1 | 27.8
40 | CCC(NC(=O)c1cc(CC(C)C)nn1C)c1ccnn1C (stereo not given) | -18.2
41 | CCOCc1cnc2n1CCN(C(=O)c1ccoc1C)C2C (stereo not given) | 48.4
42 | O=C(c1cc2cc(F)ccc2[nH]1)N1CCC(Nc2cccnn2)CC1 | 22.3
43 | CC(C)Oc1ncc(C(=O)N2CCc3ccc(O)cc3C2)cc1Cl | 77.1
44 | Cn1ccnc1CNCCNc1ncc(Cl)cc1Cl | 1.51
45 | CN(Cc1ccco1)C[C@H]1OC[C@@H]2CN(c3ncc(F)cn3)CC[C@@H]21 | 58.3
46 | Cc1ccccc1CN(C)C(C(N)=O)c1ccccc1 (stereo not given) | 43.1
47 | NC(=O)Cn1cc(NC(=O)N2CCCCCC2)cn1 | 2.5
48 | C[C@@H]1CN(Cc2nc(Cc3ccccc3F)no2)C[C@H](C)O1 | 3.93

Row | Structure (SMILES) | INHIBITION [%]
49 | O=C1[C@H]2CN(Cc3ccc(F)cc3)C[C@H]2CN1c1ccsc1 | 22.9
50 | Cc1cc(CN2CC[C@H]3C[C@H](C(=O)N4CCC(C)CC4)O[C@H]3C2)no1 | 34.7
51 | O=S1(=O)c2ccccc2OCC2(CCN(CCO)CC2)CN1CC1CC1 | -8.94
52 | Cc1ccsc1-c1nc(CN(C)Cc2noc(C(C)C)n2)c(C)o1 | 30
53 | Cc1nc(C)n(CC(=O)N2CCCC(c3nc(C)n4c(C)csc34)C2)n1 (stereo not given) | 8.12
54 | CCN(CCNS(=O)(=O)N1CCOCC1)C(=O)OC(C)(C)C | 41.3
55 | O=C(Cc1ccccc1F)NCC1CCN(CCc2ccccc2)C1 (stereo not given) | 26.7
56 | COc1ccc(-c2noc(C3=NN(C)C(=O)CC3)n2)cc1OC | -17.8
57 | O=C(O)c1nc(SCc2ccccc2)ncc1Br | 32.4
58 | CNC(=O)c1nc(CC(=O)Nc2ccc3cc[nH]c3c2)no1 | 30.5
59 | Cc1nc(CN2CCC23CCN(Cc2ccoc2)CC3)cs1 | 26.7
60 | CC(C)OCCCNC(=O)C1CCCN(c2ccc3nncn3n2)C1 (stereo not given) | 32.3
61 | O=C(NCCNc1ccc(C(F)(F)F)cn1)c1ccoc1 | 22.8
62 | CN(Cc1cnc(N)nc1)C(=O)c1coc(COc2cccc(F)c2)n1 | 0.546
63 | O=C(NCC(=O)N1CCN(c2ccccc2)CC1)c1sccc1C1CC1 | 92
64 | N#Cc1ccc(N2CCC3(CC2)CC(OCc2cccnc2)CO3)cc1 (stereo not given) | 58.5
65 | Cc1ccccc1-n1nccc1NC(=O)CCOC(C)C | 43.8
66 | CCCN1CCC(c2nc3ccc(-c4ccccc4)cn3n2)CC1 | 54.8
67 | CC(C)[C@@H]1CN(c2ccc(C(F)(F)F)cn2)C[C@H]1NS(C)(=O)=O | 26.4
68 | COCCOCC(=O)Nc1nc2c(OC)cc(F)cc2s1 | 7.65
69 | CCOCCN1CCN(CC(=O)N2CCCC2)CC1C (stereo not given) | 66.5
70 | CC(=O)N[C@@H]1CN(Cc2ccccc2C#N)C[C@H]1c1ccc(C)cc1 | 41.3
